Source: PubChem BioAssay
MEKK3 PB1 HTS = modulators (inhibitors or enhancers) of MEK5 binding to human MEKK3 PB1 domain. Q99759. bead-based flow cytometry, Alexa488-MEK5 binding to MEKK3; actives lie on both sides; 0 = blocked by unlabeled MEK5, 100 = vehicle. binding response (% of control), % at 10 µM. 290,000 tested, 1.4% active;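 active means binding response more than 3 SD above or below the average of its plate-row segment, actives on both sides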;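 further: Alexa488 bead fluorescence after subtracting the streptavidin-only scavenger bead signal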
Target sequence (Q99759 whole entry, looked up, the tested form may be a part): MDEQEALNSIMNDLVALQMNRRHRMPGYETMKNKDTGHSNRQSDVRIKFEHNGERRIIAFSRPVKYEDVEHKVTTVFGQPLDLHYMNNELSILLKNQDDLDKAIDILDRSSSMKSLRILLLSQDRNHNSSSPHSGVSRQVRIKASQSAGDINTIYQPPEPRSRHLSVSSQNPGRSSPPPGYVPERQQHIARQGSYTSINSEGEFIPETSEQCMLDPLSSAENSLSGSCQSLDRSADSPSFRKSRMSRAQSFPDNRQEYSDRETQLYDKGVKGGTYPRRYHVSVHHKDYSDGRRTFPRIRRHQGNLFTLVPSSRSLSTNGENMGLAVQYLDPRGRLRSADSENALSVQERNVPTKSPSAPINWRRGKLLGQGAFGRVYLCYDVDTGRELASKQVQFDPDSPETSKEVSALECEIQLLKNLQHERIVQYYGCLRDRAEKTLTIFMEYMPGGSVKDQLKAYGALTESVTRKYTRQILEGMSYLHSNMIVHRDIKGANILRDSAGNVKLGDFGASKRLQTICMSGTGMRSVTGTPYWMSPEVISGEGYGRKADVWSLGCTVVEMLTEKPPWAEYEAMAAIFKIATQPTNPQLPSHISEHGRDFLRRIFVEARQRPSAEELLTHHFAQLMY
ABCB6 inh 2 = inhibitors of human ABC transporter ABCB6; Q9NP58; K562-ABCB6 porphyrin accumulation, flow cytometry, 1 h; active compounds read low; fluorescence ratio to DMSO, % at 10 µM; 360,000 tested, 0.19% active; AID 602162;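 active means fluorescence ratio to DMSO below 75%, the collection mean minus 3 SD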;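 further: signal is porphyrin accumulated inside mitochondria; 100% equals median channel fluorescence of DMSO control wells; lower ratio means ABCB6 inhibition with less porphyrin fluorescence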
CRFR2-BP antag = antagonists of CRF-binding protein/CRF-R2 receptor complex | HEK293 CRF-R2/CRF-BP, CRF-induced calcium fluorescence | inhibition, % at 11.8 µM | 350,000 tested, 0.59% active | AID 588475;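 active means inhibition of the ligand-induced calcium signal above about 50% at the single tested concentration, limit read from the data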
MEKK2mut PB1 HTS = signal of MEK5 binding to mutant human MEKK2 PB1 domain; bead flow cytometry, Alexa488-MEK5 binding to MEKK2 mutant; percent response, % at 10 µM; 290,000 tested, 0.35% active; AID 1530; in the data active means percent response above about 24%, passing the limit was not always enough
MEKK2wt PB1 HTS = raises or lowers MEK5 binding to wildtype human MEKK2 PB1 domain; Q9Y2U5; bead flow cytometry, Alexa488-MEK5 binding to MEKK2 WT; actives lie on both sides; binding response (% of control), % at 10 µM; 290,000 tested, 1.1% active; in the data active means binding response below about 67% or above about 130%
CRFR2-BP ag = CRF-BP/CRF-R2 complex agonism | HEK293 CRF-R2/CRF-BP, calcium dye fluorescence (FLIPR); percent of saturating CRF peptide response | activation, % at 13.2 µM | 350,000 tested, 0.46% active | AID 588473;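 active means activation of at least 50%, plus an integration ratio under a set limit after plate pattern correction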;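 further: plate controls were neutral control wells without compound for no effect and CRF at EC100 for full effect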
MEKK2wt confirm = raises or lowers MEK5 binding to wildtype human MEKK2, retest; shares compounds with MEKK3 PB1 HTS; bead flow cytometry, Alexa488-MEK5 binding to MEKK2 WT; actives lie on both sides; binding response (% of control), % at 10 µM; 5,900 tested, 2.4% active; in the data active means binding response below about 16% or above about 210%; inactive means in between
MEKK2mut confirm = signal of MEK5 binding to mutant human MEKK2, retest | shares compounds with MEKK3 PB1 HTS | bead flow cytometry, Alexa488-MEK5 binding to MEKK2 mutant | percent response, % at 10 µM | 5,900 tested, 2% active; in the data active means percent response mostly above about 71%, no sharp cut-off; inactive means mostly below about 38%;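 further: higher means compound restores mutant binding toward wildtype level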
MEKK3-MEK5 inh = MEKK3-MEK5 PB1 inhibition, single concentration confirmation. shares compounds with MEKK3 PB1 HTS. bead flow cytometry, Alexa488-MEK5 binding to MEKK3; active compounds read low. binding response (% of control), % at 10 µM. 5,900 tested, 1.8% active. AID 1894;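 active means binding response below 72% of control, or above a set upper limit, though filed actives all read lower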;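 further: 100% = DMSO only wells and 0% = binding blocked by excess unlabeled MEK5; lower values mean stronger disruption of MEK5 binding to MEKK3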
Starred values were filed as active, the others as inactive; / = no result shown; [ ] = another dose, or the depositor's remark. Only some compounds are listed: those with a hit (about 2.9% of all), similar ones and a draw of the others.

SMILES	MEKK3 PB1 HTS	ABCB6 inh 2	CRFR2-BP antag	MEKK2mut PB1 HTS	MEKK2wt PB1 HTS	CRFR2-BP ag	MEKK2wt confirm	MEKK2mut confirm	MEKK3-MEK5 inh
CCCCn1c(=O)c(-c2ccccc2)c(O)c2ccccc21	131*	99	-29	5	129	1	104	-4	100
Cc1nn(C)cc1CN1CCCC(C(=O)c2ccc(-c3ccccc3)c(F)c2)C1 (stereo not given)	110	115	-34	34	147*	0	118	11	104
CCN(Cc1cc(=O)n2ccsc2n1)Cc1nc2cc(OC)c(OC)cc2c(=O)[nH]1	87	95	-5	-26	81	2	/	/	/
CSc1nc2ccc(NC(=O)c3ccc(Cl)s3)cc2s1	103	106	-15	5	111	4	/	/	/
CC(C)(C)c1ccc(OCC(O)CN(CCO)CC(O)Cn2ccc3ccccc32)cc1 (stereo not given)	133*	101	-20	0	106	0	115	5	103
CC(Oc1ccccc1)C(=O)N1CCC2(CC1)CC(=O)c1ccccc1O2 (stereo not given)	/	98	6	/	/	0	/	/	/
CCN(CC)CCOc1ccc(/C(=C(/Cl)c2ccccc2)c2ccccc2)cc1	108	97	-22	26*	179*	-3	189	62	107
COc1ccc(CN2CCC(N(CCc3ccccc3)Cc3ccccc3)CC2)c(OC)c1	90	88	-9	52*	161*	-2	152	25	110
Cc1cc(C)c(C#N)c(Cl)n1	149*	102	-5	0	107	-1	105	1	103
O=C(O)CCCCCNC(=O)CSc1nnc(-c2ccco2)n1-c1ccccc1	96	95	15	-6	95	-1	/	/	/
CN1CCc2c(sc3c2C(=O)NC(/C=C\c2ccccc2)N3)C1 (stereo not given)	114	124	-10	26	125	17	/	/	/
O=C(CCNS(=O)(=O)c1cccc(C(F)(F)F)c1)NC1CC1	/	100	9	/	/	0	/	/	/
CCOc1cccc2sc(N(CCN(C)C)C(=O)c3ccc4c(c3)OCCO4)nc12	105	99	-12	10	117	1	/	/	/
CCn1cc(Br)c(C(=O)Nc2cccc(Cl)c2)n1	0.0*[inhibitor]	82	12	-39	-5.0*[inhibitor]	-6	97	-5	95
Cn1nc(C(F)(F)F)c(-c2ccc(F)cc2)c1NC(=O)c1cccnc1	128*	100	-5	28	118	10	107	0	103
COc1ccccc1-c1cc(C(=O)N/N=C/C=C/c2ccccc2[N+](=O)[O-])c2ccccc2n1	94	100	25	-1	89	0	/	/	/
CC(=O)Oc1ccccc1C(=O)C=Cc1cccc([N+](=O)[O-])c1	/	85	-36	/	/	-1	/	/	/
COC(=O)CCC(=O)OC1(C)C(=O)C=C2C=C(C3CC3)N(C3CCCC3)C=C2C1=O (stereo not given)	122	102	6	4	149*	0	100	7	104
Cc1onc(-c2ccccc2)c1C(=O)n1nnc2ccccc21	108	99	-15	3	107	-1	/	/	/
O=C1CCC(C(=O)N2CCc3ccccc3C2)CN1CCCN1CCOCC1 (stereo not given)	105	97	8	10	106	1	/	/	/
